Bioassay records as filed in PubChem BioAssay.
Pf growth 96h: P. falciparum growth inhibition at 96 hour, primary screen for plastid delayed-death inhibitors. 320,000 compounds, 6.9% hits. AID 504834. Potency, µM (doses to about 28.7 µM), inactives show at the highest dose activity change, negative = inhibition, hits mostly inhibitors. P. falciparum luciferase reporter growth, 96 h; active means well fitted inhibition curve with a large enough effect; inconclusive means small, poorly fitted or top-dose-only effect, or another doubt; inactive means no such curve, though single readings can be large or run the other way; further: potency means the concentration at half of the fitted maximal effect; on the % scale 0 is the no-effect control and ±100 the full control effect
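P. falciparum expressing integrated firefly luciferase, in erythrocytes at 2% hematocrit, 0.05% parasitemia, incubated with compounds 96 h at 37 C, 5% CO2. Growth inhibition read as loss of luminescence; two-generation exposure targets delayed-death apicoplast inhibitors.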
CHX counter: counter-screen hit for Shiga toxin inhibitors, cycloheximide. max response, %. 300,000 compounds, 12% hits. AID 2314. cell reporter, cycloheximide protein synthesis inhibition counterscreen; in the data active means max response mostly above about 13%, no sharp cut-off; inactive means mostly below about 14%; further: read at 38.3 µM for the half of the compounds with a filed dose; 0% is about no effect
NS1 inh: blocks influenza NS1 protein function; Potency, µM (doses to about 46.1 µM), for inactives: at the top dose activity, positive = more growth; 270,000 compounds, 0.4% hits; AID 2326; further: potency means the concentration at half of the fitted maximal effect; actives are rising curves; nearly all actives have a fitted effect of over 50% in size
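Growth recovery, yeast-based: influenza A NS1 expressed in S. cerevisiae causes slow growth, and suppressors are detected by OD600. The parent strain without NS1 is used as positive control.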
SARS PLpro yeast: SARS-CoV PLP inhibition in yeast; 330,000 compounds, 0.19% hits; Potency, µM (series often up to 32.9 µM), for inactives: at the highest dose activity, positive = growth rescue, most hits filed as activators; AID 485353; S. cerevisiae expressing SARS-CoV PLpro, growth rescue; further: potency means the concentration at half of the fitted maximal effect; 0% is about no effect; nearly all actives have a fitted effect of over 55% in size
Pf growth 48h: P. falciparum growth inhibition at 48 hours (one generation). 310,000 compounds, 5.9% hits. Potency, µM (titrated, usually from 28.7 µM), inactives show at the highest dose activity change, negative = inhibition, actives largely listed as inhibitors. P. falciparum luciferase growth in erythrocytes, 48 h; active means well fitted inhibition curve with a large enough effect; inconclusive means small, poorly fitted or top-dose-only effect, or another doubt; inactive means no such curve, though single readings can be large or run the other way; further: potency means the concentration at half of the fitted maximal effect; on the % scale 0 is the no-effect control and ±100 the full control effect
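Firefly luciferase activity from engineered P. falciparum reports growth; inhibitors lower the luminescent signal. Cultures contained 2% hematocrit erythrocytes at 0.1% final parasitemia.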
Shiga toxin inh: inhibitors of Shiga toxin in Vero cells. Vero cells, Shiga toxin protein synthesis inhibition reporter. inhibition, % at 38.7 µM. 290,000 compounds, 9.2% hits. AID 2315; in the data active means inhibition mostly above about 28%, no sharp cut-off; inactive means mostly below about 43%; further: 0% is about no effect
* marks the source's active call; other numbers are inactive results. Most compounds without a hit are left out; they make up all but 21% or so of the library. Unless noted, the call rests on the fitted dose curve.

CCOC(=O)c1ccc(NC(=O)C(=O)NCC2CCCO2)cc1 (stereo unspecified) was read as Pf growth 96h inconclusive, CHX counter 11.4, NS1 inh -7.8%, SARS PLpro yeast -1.9%, Pf growth 48h 43.3% and Shiga toxin inh 74.4.
Screening Cc1ccc(OCCCCn2cnc3ccccc32)cc1 returned Pf growth 96h -0.6%, CHX counter 39.7*, SARS PLpro yeast 0.8%, Pf growth 48h 30.1% and Shiga toxin inh 88.5*.
Screening Cn1c(C(=O)O)c(CC(=O)Nc2ccc3c(c2)OCCO3)c2ccccc21 returned Pf growth 96h 59.5%, CHX counter 63.5*, NS1 inh inconclusive, SARS PLpro yeast 6.8%, Pf growth 48h 133.6% and Shiga toxin inh 147.3*.
Screening CCOCCOCN(C#N)c1nc(OC)nc(N(C)C)n1 returned Pf growth 96h inconclusive, CHX counter -3.6, NS1 inh 0.6%, SARS PLpro yeast 4.4%, Pf growth 48h 5.3% and Shiga toxin inh 10.2.
CCN(CC)CCCNC(=O)CNC(=O)c1nn(-c2ccc(OC)cc2)c(=O)c2ccccc12 was read as Pf growth 96h 9.28µM*, CHX counter -1.5, SARS PLpro yeast 3.6%, Pf growth 48h -13.8% and Shiga toxin inh -3.2.
O=C(On1c(-c2ccccc2)nc2ccccc2c1=O)c1ccco1 was read as Pf growth 96h -9.2%, CHX counter 7.1, NS1 inh -170.6%, Pf growth 48h inconclusive and Shiga toxin inh -4.0.
Screening COc1ccc2c(c1)C(=O)c1ccccc1CO2 returned Pf growth 96h inconclusive, CHX counter 53.4*, NS1 inh 5.9%, SARS PLpro yeast -16.5% and Shiga toxin inh 116.8*.
Screening Cn1c(=O)c2c(-c3ccccc3F)c3c(nc2n(C)c1=O)-c1ccccc1C3O (stereo unspecified) returned Pf growth 96h 0.233µM*, CHX counter -2.0, NS1 inh -4.3%, SARS PLpro yeast 3.5%, Pf growth 48h -20.6% and Shiga toxin inh 10.3.
For O=C(OCc1nnc(-c2ccccc2)o1)C1=COCCO1 the results were Pf growth 96h 442.7%, CHX counter 21.7*, NS1 inh 1.6%, SARS PLpro yeast 1.3%, Pf growth 48h 9.5% and Shiga toxin inh 24.6.
`O=C(CCCOc1ccc(Cl)cc1)Nc1ccc(N2CCOCC2)cc1` gave Pf growth 96h -12.0%, CHX counter 3.0, NS1 inh 3.3%, SARS PLpro yeast -1.2%, Pf growth 48h -25.4% and Shiga toxin inh 7.9.
Nc1c(C(=O)Nc2ccc(Cl)c(Cl)c2)sc2nc(-c3cccnc3)ccc12 was read as Pf growth 96h 10.3%, CHX counter -1.8, NS1 inh 15.2%, SARS PLpro yeast 3.0%, Pf growth 48h -11.8% and Shiga toxin inh -4.5.
`O=C(COc1ccc2ccccc2c1)N[C@@H](C(=O)O)c1ccc(O)cc1` gave Pf growth 96h 19.7%, CHX counter -0.7, NS1 inh 10.4%, SARS PLpro yeast 0.7%, Pf growth 48h 28.7% and Shiga toxin inh -5.5.
Screening COc1cc2c(cc1OC)C(SC)=NC1(CCCC1)C2 returned Pf growth 96h -22.5%, CHX counter -1.9, NS1 inh -6.2%, SARS PLpro yeast -0.8%, Pf growth 48h 10.4µM* and Shiga toxin inh -10.5.
Screening CCOP(=O)(OCC)c1nc(-c2ccc(OC)cc2)oc1N1CCOCC1 returned Pf growth 96h -3.3%, CHX counter -4.6, NS1 inh -2.8%, SARS PLpro yeast -0.8%, Pf growth 48h -10.6% and Shiga toxin inh 4.5.
Screening Cc1cc(OCC(=O)Nc2ccc3c(c2)OCCO3)cc(C)c1Cl returned CHX counter -2.7, NS1 inh 1.2%, SARS PLpro yeast -10.7%, Pf growth 48h 31.5% and Shiga toxin inh 32.7.
`COc1cccc(-c2nnc(NC(=O)c3ccccc3Br)o2)c1` gave Pf growth 96h 126.3%, CHX counter 35.3*, NS1 inh -72.5%, SARS PLpro yeast -7.5%, Pf growth 48h 78.0% and Shiga toxin inh 65.9*.
O=C(CCCOc1ccccc1)NCC1CCCO1 (stereo unspecified) was read as Pf growth 96h -32.9%, CHX counter 28.4*, NS1 inh 12.0%, SARS PLpro yeast 28.2%, Pf growth 48h 32.3% and Shiga toxin inh 26.4.
For CC(C)(C)NC(=O)COC(=O)c1ccc(Cl)nc1 the results were Pf growth 96h inconclusive, CHX counter 11.5, SARS PLpro yeast 0.5%, Pf growth 48h -1.0% and Shiga toxin inh 43.5.
Cc1nc2sccn2c(=O)c1S(=O)(=O)Nc1cccc(Cl)c1C was read as Pf growth 96h inconclusive, CHX counter -2.7, NS1 inh -12.0%, SARS PLpro yeast 0.4%, Pf growth 48h -2.3% and Shiga toxin inh -1.1.
`O=C(Nc1nc2c(s1)CCCC2)c1cc(-c2ccncc2)nc2ccccc12` gave Pf growth 96h 0.0%, CHX counter 1.6, NS1 inh 9.1%, SARS PLpro yeast -6.9%, Pf growth 48h 0.0% and Shiga toxin inh -1.9.
For O=C(Cc1ccccc1F)Nc1nc(-c2cccs2)cs1 the results were Pf growth 96h inconclusive, CHX counter 36.8*, NS1 inh -167.4%, SARS PLpro yeast -16.4%, Pf growth 48h 57.2% and Shiga toxin inh 49.7*.
For COC(=O)C1C(=O)C2=C(CC1C)NC(C)=C(C(=O)OCCOc1ccccc1)C2c1ccc(C)o1 (stereo unspecified) the results were CHX counter -3.2, NS1 inh 9.4%, SARS PLpro yeast 3.7%, Pf growth 48h 0.0% and Shiga toxin inh 13.6.
Screening O=C(COc1cc2oc(=O)cc(-c3ccccc3)c2cc1Cl)NCc1ccccn1 returned Pf growth 96h -6.1%, CHX counter -2.6, NS1 inh 0.4%, SARS PLpro yeast 1.0%, Pf growth 48h -5.3% and Shiga toxin inh 33.8.
CN1C(=O)[C@@H]2[C@H](C1=O)[C@@H]1C(=O)Nc3ccccc3C(=O)N1[C@@H]2c1cccc(Br)c1 was read as Pf growth 96h 65.3%, SARS PLpro yeast 1.4% and Pf growth 48h -19.5%.
`CC(=O)NC1(C(F)(F)F)C(=O)NC(C)=C1C#N` (stereo unspecified) gave Pf growth 96h 0.0%, CHX counter -0.5, NS1 inh -1.0%, SARS PLpro yeast 1.4%, Pf growth 48h -4.9% and Shiga toxin inh -14.6.
`O=C(Cc1ccc(Cl)cc1)Nc1cccc(-c2nnc(-c3ccco3)o2)c1` gave Pf growth 96h -29.3%, CHX counter 3.5, NS1 inh 5.8%, SARS PLpro yeast 0.6%, Pf growth 48h inconclusive and Shiga toxin inh -2.9.
`COc1cccc(N(CC(=O)NCCSc2ccccn2)S(=O)(=O)c2ccccc2)c1` gave Pf growth 96h 5.3%, CHX counter -2.6, NS1 inh -4.5%, SARS PLpro yeast 0.5%, Pf growth 48h 13.1µM* and Shiga toxin inh -2.7.
For COc1ccccc1N(C(=O)CNS(=O)(=O)c1ccccc1)C(C(=O)NCc1ccco1)C(C)C (stereo unspecified) the results were Pf growth 96h 5.22µM*, CHX counter 2.4, NS1 inh -6.9%, SARS PLpro yeast 4.6%, Pf growth 48h inconclusive and Shiga toxin inh -14.4.
For CC(C)n1cnc2cc(NCc3nc4ccccc4n3C)ccc21 the results were Pf growth 96h 10.8%, CHX counter 72.7*, NS1 inh -21.7%, SARS PLpro yeast 6.1%, Pf growth 48h 127.6% and Shiga toxin inh 81.8*.
